An excerpt weighted towards active compounds, which were near 2.9% of everything screened.
EPAC2 antag: Validation qHTS for antagonist of cAMP-regulated guanine nucleotide exchange factor 4 (EPAC2); Potency, µM (top dose mostly 112 µM), for the others: at the top dose activity, negative = inhibition, actives largely listed as inhibitors; EPAC2 Rap1B BODIPY-GDP exchange, fluorescence; 16,000 tested, 1.7% active; Rap guanine nucleotide exchange factor 4 (Homo sapiens), Q8WZA2;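 further: 100% = activation by cAMP agonist control; nearly all actives have a fitted effect of over 40% in size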
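Fluorescent exchange read-out: 100 nM EPAC2 with 250 nM RAP1B–BODIPY-GDP and 50 uM GDP; BODIPY-GDP release lowers fluorescence. Read at 480/540 nm every 5 min for 30 min at room temperature; normalized to 6.5 mM cAMP.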
EPAC1 ag val: Validation qHTS for agonist of cAMP-regulated guanine nucleotide exchange factor 3 (EPAC1) | EPAC1 Rap1b BODIPY-GDP exchange, fluorescence | 16,000 tested, 1% active | Rap guanine nucleotide exchange factor 3 (Homo sapiens), O95398 | Potency, µM, inactives show max response, positive = active, actives largely listed as activators; further: nearly all actives have a fitted effect of over 70% in size
* = called active by the depositor; i = inactive; u = inconclusive; ! = repeats disagree; [ ] = another dose, or the depositor's remark. The call rests on the fitted dose curve; in most records, active means well fitted curve in the direction sought with a large enough effect; inconclusive means small, poorly fitted or top-dose-only effect, or another doubt; inactive means no such curve, though single readings can be large; an effect the other way counts as inactive or inconclusive. Unless noted, on the % scale 0 is the no-effect control and ±100 the full control effect; potency means the concentration at half of the fitted maximal effect.

SMILES	EPAC2 antag	EPAC1 ag val
CO[C@@H]1[C@H](OC(=O)/C=C/C=C/C=C/C=C/C(=O)O)CC[C@]2(CO2)[C@H]1[C@@]1(C)O[C@@H]1CC=C(C)C	-4.4%	-24.5%
NCCc1ccc(O)c(O)c1	-9.8%	u
O=C(Nc1ccc(S(=O)(=O)N2CCOCC2)cc1)c1cc(Cl)ccc1NS(=O)(=O)c1ccc(Cl)s1	u	-2.2%
COc1ccc(C(=O)N2CCC3(CCCN(c4cccc(-c5ccccc5)c4)C3)CC2)cc1	-9.4%	100µM*
CC1=C(C(=O)OC(C)C)C(c2cccc([N+](=O)[O-])c2)C(C(=O)OC2CN(C(c3ccccc3)c3ccccc3)C2)=C(N)N1 (configuration not stated)	1.0%	100µM*
O=C(c1cnccn1)N1CCC[C@@]2(CCN(C(c3ccccc3)c3ccccc3)C2)C1	50.1µM*	7.3%
O=C(CN1CCN(Cc2ccc3c(c2)OCO3)CC1)N1c2ccccc2Sc2ccccc21	-22.6%	11.2%
Cc1ccc(C(=O)Nc2cccc(-c3nc(CNC(=O)c4ccc5ccccc5n4)c(C)o3)c2)s1	-0.6%	2.8%
O=C(Oc1ccccc1)N1CCC2(CCCN(c3cccc(-c4ccccc4)c3)C2)CC1	-19.3%	u
CC(=O)c1ccc2oc3ccccc3c(=O)c2c1	17.8%	2.2%
CC1(C)[C@@H](O[C@H]2O[C@H](C(=O)O)[C@@H](O)[C@H](O)[C@H]2O[C@@H]2O[C@H](C(=O)O)[C@@H](O)[C@H](O)[C@H]2O)CC[C@]2(C)[C@H]3C(=O)C=C4[C@@H]5C[C@@](C)(C(=O)O)CC[C@]5(C)CC[C@@]4(C)[C@]3(C)CC[C@@H]12	u	-18.2%
CN(C)c1ccc(/C=C/c2c(Cl)cnc3ccccc23)cc1	-26.5%	100µM*
Cc1ccc2[nH]c3c(c2c1)CN(C(=O)CC1(c2ccccc2)CC(=O)N(Cc2cccnc2)C1=O)CC3 (configuration not stated)	u	7.5%
CC(C)c1ccc(CN2CCC3(CCC(CNC(=O)c4ccn(C)n4)O3)CC2)cc1 (configuration not stated)	-22.0%	-13.1%
CNc1nc(-c2ccc3c(c2)OCO3)nc2ccccc12	-29.5%	-20.5%
Cc1cc2c(c(-c3nc4ccccc4s3)c1)OC(CNC(=O)CCc1cccnc1)C2 (configuration not stated)	u	16.6%
O=C(NNCS(=O)(=O)O)c1ccncc1	i	56.2µM*
O=C(c1ccco1)N1CCC2(CC1)CN(c1ccc(-c3ccccc3)cc1)C2	-23.6%	u
CN(C)c1ncc2nc(-c3ccc(F)cc3)c(=O)n(-c3ccccc3)c2n1	-11.1%	100µM*
CC(C)c1c(C(=O)NCC(C)(C)N2CCOCC2)cnn1-c1nccc(-c2cccs2)n1	-18.7%	5.1%
COc1ccc2c(c1)[C@@]1(C)CCC[C@](C)(CO)C1CC2 (some centres not stated)	44.7µM*	-14.3%
S=C(S)OC1CC2CC1C1CCCC21 (configuration not stated)	-27.9%	-1.5%
Cc1onc(-c2ccccc2)c1C(=O)NCCN1Cc2ccccc2OC(c2ccsc2)C1 (configuration not stated)	-21.6%	-12.8%
Cc1cc(-c2ccc(N=Nc3ccc4c(S(=O)(=O)O)cc(S(=O)(=O)O)c(N)c4c3O)c(C)c2)ccc1N=Nc1ccc2c(S(=O)(=O)O)cc(S(=O)(=O)O)c(N)c2c1O	31.6µM*!	-10.0%
CCCCCCCN(c1ccccc1)C1C[C@H]2CCCC(=O)N3CC[C@@H](C1)[C@@H]23 (some centres not stated)	u	-21.5%
SMILES	EPAC2 antag	EPAC1 ag val
CC(C)CCC[C@@H](C)[C@H]1CC(=O)C2=C3CC[C@H]4C[C@@H](O)CC[C@]4(C)[C@H]3CC[C@@]21C	5.4%	-31.7%
Clc1ccccc1C(c1ccccc1)(c1ccccc1)n1ccnc1	11.2µM*!	u
CC(=O)O[C@@H]1CC2CCC1(C)C2(C)C (some centres not stated)	4.8%	6.3%
CC(C)C[C@@H](CO)N1CCN(Cc2ccccc2)CCC1=O	u	-1.8%
COCCN(C)C(=O)c1cnn(-c2ncc3c(n2)-c2ccccc2CC3)c1C	3.5%	-13.4%
COC1=C(C(=O)O)N2C(=O)[C@@H](NC(=O)[C@H](N)C3=CCC=CC3)[C@H]2SC1	9.6%	11.3%
COc1cc(C)c(/C=C/C(C)=C/C=C/C(C)=C/C(=O)O)c(C)c1C	25.1µM*!	-8.3%
Cc1ccc(C(=O)Nc2cccc(-c3nc(CNC(=O)c4cccc(N(C)C)c4)c(C)o3)c2)s1	3.1%	13.4%
COc1cccc(-c2nc3cc(SC)ccc3cc2CN(C(=O)c2sccc2C)C2CC2)c1	39.8µM*	u
